Compound activity: PubChem BioAssay, National Center for Advancing Translational Sciences (NCATS)
Most compounds without a hit are left out; they make up all but 10% or so of the library.
NPR1 antag: blocks ANP-stimulated signaling of human Npr1 receptor. HEK293 hNpr1 GloSensor cGMP, ANP-stimulated luminescence. AID 1347048. P16066. hit rate 1.6% among 76,000. Potency, µM (highest dose often 46.3 µM), for the others: at the top dose activity change, negative = inhibition, usual class: inhibitors; calls by dose curve; also: nearly all actives have a fitted effect of over 60% in size
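HEK293 cells stably expressing human Npr1 and cGMP GloSensor pGS-40F, loaded 2 h with 2% GloSensor reagent, given compound 30 min at room temperature. Luminescence read before and 20 min after 0.1 nM hNppA.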
3T3 cytotox: kills NIH 3T3 cells | NIH 3T3 viability, CellTiter-Glo ATP luminescence, 48-72 h | Potency, µM (titrated, usually from 96.7 µM), for inactives: at the top dose activity change, negative = cytotoxicity, most hits filed as inhibitors | hit rate 4.3% among 94,000 | AID 1345082; also: nearly all actives have a fitted effect of over 55% in size
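NIH 3T3 cells at 400 cells/well received 23 nL of compound by pintool and were incubated 48 or 72 h at 37 °C. Viability was read as ATP-coupled CellTiter-Glo luminescence.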
GPT2 inhibitor: GPT2 alanine aminotransferase inhibition; hit rate 0.25% among 100,000; Potency, µM (doses to about 57.7 µM), inactives show top-dose activity change, negative = inhibition, hits mostly inhibitors; Q8TD30; Recombinant GPT2, coupled pyruvate oxidase/HRP Amplex Red fluorescence; also: nearly all actives have a fitted effect of over 60% in size
Target sequence (Q8TD30 whole entry, looked up): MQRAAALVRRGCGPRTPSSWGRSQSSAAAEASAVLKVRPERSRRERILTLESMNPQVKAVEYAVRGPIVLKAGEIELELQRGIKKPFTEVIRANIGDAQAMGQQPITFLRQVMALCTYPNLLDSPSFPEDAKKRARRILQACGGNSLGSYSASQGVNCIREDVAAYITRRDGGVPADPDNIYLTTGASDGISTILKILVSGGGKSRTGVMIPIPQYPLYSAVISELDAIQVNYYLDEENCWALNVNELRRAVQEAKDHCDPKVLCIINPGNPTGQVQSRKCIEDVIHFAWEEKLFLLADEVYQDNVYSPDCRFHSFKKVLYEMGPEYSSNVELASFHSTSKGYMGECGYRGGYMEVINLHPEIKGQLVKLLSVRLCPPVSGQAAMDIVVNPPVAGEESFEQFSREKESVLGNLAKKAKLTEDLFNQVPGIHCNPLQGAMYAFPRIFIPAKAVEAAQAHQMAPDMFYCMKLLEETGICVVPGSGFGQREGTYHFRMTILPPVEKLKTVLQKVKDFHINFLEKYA
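Recombinant GPT2 (10ng/uL) with 250uM a-KG and 2mM L-alanine, 30 min at room temperature, in HEPES pH 7.5 buffer. Pyruvate detected by pyruvate oxidase/HRP/Amplex Red fluorescence after 30 min in the dark; AOA (50uM) as positive control.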
Luciferase inh: inhibitors of firefly (Photinus pyralis) luciferase; P08659; purified P. pyralis luciferase, luminescence, biochemical; Potency, µM (titrated, usually from 115 µM), actives largely listed as inhibitors; hit rate 2.5% among 76,000; also: nearly all actives have a fitted effect of over 65% in size
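Inhibitors were tested against purified firefly luciferase in a biochemical, low-substrate format (both substrates at 10uM) and luminescence measured with a CCD imager.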
HEK cytotox: HEK 293 cell cytotoxicity. Potency, µM (top dose mostly 115 µM), for the others: top-dose activity change, negative = cytotoxicity, actives largely listed as inhibitors. hit rate 6.6% among 94,000. HEK 293 viability, ATP luminescence (CellTiter-Glo), 48-72 h; also: nearly all actives have a fitted effect of over 60% in size
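HEK 293 cells at 250 cells/well were exposed to compounds by pintool transfer for 48 or 72 hr at 37 degree Celsius, 5% CO2. Viability was read as ATP-coupled luminescence with CellTiter-Glo after 10 min at room temperature.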
An asterisk follows results filed as active; i = inactive; u = inconclusive; x = no result shown; [ ] = remark or other dose. Unless noted, calls follow the shape of the dose curve; as a rule, active = well fitted curve in the direction sought with a large enough effect; inconclusive = small, poorly fitted or top-dose-only effect, or another doubt; inactive = no such curve, though single readings can be large; an effect the other way counts as inactive or inconclusive. % is scaled to controls: 0 for no effect and ±100 for the full control effect; potency is read from the fitted curve at half-maximal effect.

SMILES | NPR1 antag | 3T3 cytotox | GPT2 inhibitor | Luciferase inh | HEK cytotox
Nc1cc(C(F)(F)F)ccc1S | x | x | 28.2µM* | x | x
COc1ccc(-c2cnc3[nH]cc(CC(=O)NCc4cccnc4)c3c2)cc1OC | -2.2%[70.6 µM] | 15.8µM* | -2.1%[88.5 µM] | i | u
Cc1nn(C)c(C)c1S(=O)(=O)N1CCC2(CC1)c1[nH]c3ccccc3c1CCN2C | 2.6% | -17.6% | 2.3% | i | 89.1µM*
Cc1ccc(-c2ccc3nnc(CNC(=O)c4cc(Cl)ccc4F)n3n2)cc1 | 3.2% | u | i | i | u
Cc1cccc(OCC(=O)c2ccc3c(c2)N(C(C)C(=O)N2CCCC2)C(=O)CO3)c1C (centres undefined) | 0.0% | -29.8% | i | u | 44.7µM*
CN(C)C[C@@H]1CN(c2ccccn2)C[C@H]1NC(=O)Cc1ccsc1 | -0.6% | 0.6% | -6.7% | i | i
Cc1cccc(N2Cc3c(ncnc3N3CCN(C)CC3)N(C)CC2=O)c1 | x | -2.9% | i | x | 4.0%
Cc1cn2nc(C(=O)NC3CCCCCC3)cc2c(N2CCSCC2)n1 | -1.8% | u | i | i | 44.7µM*
O=c1c2nc(-c3ccccc3C(F)(F)F)ccc2ncn1C1CC1 | 2.5%[70.6 µM] | u | 1.5%[88.5 µM] | i | -1.6%[172 µM]
O=C(c1cccc(Cl)c1)N1CCC2(CC1)CCN(Cc1cccs1)c1ccccc1O2 | -5.1% | u | i | i | 28.2µM*
CCn1cc(-c2ccc(C)cc2)cc1C(=O)N1CCCN(C)CC1 | -10.4% | u | i | i | 79.4µM*
Cc1ccccc1C(=O)NC1CCN(c2ccc3nnc(C4CC4)n3n2)C1 (centres undefined) | x | -24.7% | x | x | 4.8%
CN1CC(=O)N(C2CCCNC2)Cc2c1ncnc2N1CCC(N)CC1 (centres undefined) | x | -3.9% | i | x | -8.5%
CCC1C(=O)NCCN1Cc1cn(-c2cccc(F)c2)nc1-c1ccc(C)o1 (centres undefined) | -7.3% | u | -17.2% | 28.2µM* | u
O=C(C1CC1)N1CCC(Cc2nc(C3CCOCC3)no2)CC1 | 5.6% | -7.4% | i | i | 7.5%
O=C(c1ccccc1F)N1CCC(N2CC3(CCCC3)C2c2ccccc2)CC1 (centres undefined) | x | u | i | x | u
COc1cc(CN(C)C(=O)c2c(C)noc2-c2ccc(C(C)(C)C)cc2)cc(OC)c1OC | -20.1% | u | -11.5% | i | 39.8µM*
COc1ccccc1C(=O)N1CCC(N2C(=O)c3c(c(C)nn3-c3ccccc3)C2C)C1 (centres undefined) | x | u | x | x | 44.7µM*
O=C1CCN(Cc2cccc(F)c2)CCCC(c2nc(-c3cccnc3)no2)CCN1 (centres undefined) | 2.0% | u | -4.5% | i | 79.4µM*
CNC(=O)c1cc(-c2ccccc2O)cc2c1OCCN2Cc1cccnc1 | -19.7%[70.6 µM] | u | -0.6%[88.5 µM] | i | -21.9%[172 µM]
CC(C)CNC(=O)c1ccc2nnc(-c3ccc(OC(F)(F)F)cc3)n2c1 | x | u | i | x | u
COc1cccc(-c2ccc(C(=O)N3CCC(NC(=O)c4ccccc4C)CC3)cc2)c1 | x | 39.8µM* | -4.3% | x | u
Cc1cccc(OCCc2noc(C3CCCN3C(=O)c3n[nH]c(=O)c4ccccc34)n2)c1 (centres undefined) | -1.6% | u | -3.5% | i | 39.8µM*
O=C(OCc1ccccc1)N1CCC2(CC1)C(=NC1CCCCC1)NC(=O)N2c1cccnc1 | 0.0% | -3.2% | i | i | -27.7%
CCCCc1cc(C[C@H]2CNCC[C@H]2CC(=O)N2CCC(Cc3ccccc3)CC2)no1 | 1.6% | 28.2µM* | 0.0% | i | u
SMILES | NPR1 antag | 3T3 cytotox | GPT2 inhibitor | Luciferase inh | HEK cytotox
Cn1cccc1C(=O)N1CC(F)(F)C[C@H]1c1nnc(C2CC2)o1 | 12.2% | 3.3% | -0.2% | i | i
CC1=C[C@@H](CNCc2cccnc2)[C@H](C(C)C)C[C@H]1Cc1nnc(-c2ccccc2)o1 | -14.3%[70.6 µM] | u | 1.0%[88.5 µM] | i | 79.4µM*
CC1(C(=O)NCCN2CCOCC2)CCCc2cnc(NCc3ccccc3)nc21 (centres undefined) | 0.4%[70.6 µM] | u | -18.1%[88.5 µM] | i | -4.8%[172 µM]
O=C(O)CCn1ncc2cc(OC3CCN(C(=O)OC4CCCC4)CC3)ccc21 | 1.1%[70.6 µM] | u | 3.9%[88.5 µM] | u | -13.1%[172 µM]
COCC(=O)N1CCCC(C(=O)N2CCC(c3nc4ncccc4[nH]3)CC2)C1 (centres undefined) | x | i | -2.5% | x | 4.1%
COc1cccc(C(=O)N2CCC(=O)N(CCC#N)C[C@H]3COc4ccc(C)cc4[C@H]32)c1 | x | u | x | x | -13.6%
COc1ccc(CNC(=O)C2CCCN(Cc3cccc(-c4cccc(C)c4)c3)C2)cc1 (centres undefined) | x | 28.2µM* | -6.2% | x | u
COc1ccccc1Nc1ccnc(N2CCCC(C(=O)NC(C)C)C2)n1 (centres undefined) | x | 44.7µM* | i | x | u
COc1ccccc1-c1cccc(C(=O)N2CCC[C@H]2C(=O)NCCc2ccc(F)cc2)c1 | x | u | i | x | u
Cc1cccc(S(=O)(=O)N2CCCC(Cn3c(C)nc4cccnc43)C2)c1 (centres undefined) | -25.4% | u | -2.7% | i | u
Cc1ccc(C(=O)Nc2ccc3c(N4CCOCC4)ncnc3c2)cc1F | -10.7% | 11.2µM* | 0.9% | u | u
O=[S+]1([O-])NC2(CCCN(Cc3ccccc3C(F)(F)F)C2)CNc2ccccc21 (centres undefined) | -29.1% | u | -1.5% | i | 44.7µM*
COc1ccc(-c2ccc(COc3ccc4c(cnn4CCC(=O)O)c3)cc2)c(C)c1 | -8.6%[70.6 µM] | u | i | u | u
Cc1cc(F)ccc1-c1[nH]nc2ncc(-c3ccsc3)nc12 | -0.7%[70.6 µM] | 20µM* | 2.2%[88.5 µM] | i | u
CCc1nc(NC(=O)C2c3ccccc3C(=O)N(CCOC)C23CCCC3)sc1C (centres undefined) | 0.5% | u | -26.4% | i | -28.0%
CC(C)c1ccccc1Cc1cc(C(=O)Nc2ccc(S(=O)(=O)c3ccccc3C(C)(C)C)cc2)c(O)c(O)c1O | x | x | 27.3µM* | x | x
O=C(NCCOc1ccccc1)c1nc2c(o1)CCN(Cc1ccc3[nH]ccc3c1)CC2 | u | u | -9.9%[88.5 µM] | i | 70.8µM*
Cc1ccccc1-c1ccnc(-c2nnc(C)n2Cc2ccccc2)c1 | -1.9%[70.6 µM] | u | -3.0%[88.5 µM] | i | 79.4µM*
O=c1c(O)c(-c2ccc(O)cc2)oc2cc(O)cc(O)c12 | x | x | 24.3µM* | x | x
COCCCNC(=O)c1cc(-c2ccc(Cl)cc2Cl)c2nncn2n1 | x | u | i | x | -20.8%[172 µM]
